# Inconclusive results are not listed. A call without a number means that no potency is given here. A number with no mark means an inactive call. Calls of active or inactive are those of the source. Calls follow the shape of the dose curve; as a rule, active = well fitted curve in the direction sought with a large enough effect; inconclusive = small, poorly fitted or top-dose-only effect, or another doubt; inactive = no such curve, though single readings can be large; an effect the other way counts as inactive or inconclusive.
# Assays:
# [1] = system: CRL-7250; assay: Cytotoxic Profiling of Annotated Libraries Using Quantitative High-Throughput Screening (AID 1296008); details: Five cell lines viability, CellTiter-Glo ATP luminescence, 48-72 h; max response: hits give low values; also: nearly all actives have a fitted effect of over 60% in size; also: potency is read from the fitted curve at half-maximal effect
# In short: (§1)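 Cells exposed to compounds for 48 or 72 hr at 37 degrees Celsius. Viability read as ATP-coupled luminescence with CellTiter-Glo after 10 min at room temperature.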
# [2] = system: HEK293; assay: as above; details: Five cell lines viability, CellTiter-Glo ATP luminescence, 48-72 h; max response: hits give low values
# In short: as §1
# [3] = system: HaCat; assay: as above; details: Five cell lines viability, CellTiter-Glo ATP luminescence, 48-72 h; max response: hits give low values
# In short: as §1
# [4] = system: KB-3-1; assay: as above; details: Five cell lines viability, CellTiter-Glo ATP luminescence, 48-72 h; max response: hits give low values
# In short: as §1
# [5] = system: NIH3T3; assay: as above; details: Five cell lines viability, CellTiter-Glo ATP luminescence, 48-72 h; max response: hits give low values
# In short: as §1
# [6] = system: HACAT; assay: qHTS assay to identify novel small-molecules to repurpose for Merkel cell carcinoma treatment (AID 1296009); details: MCC and control cell lines, CellTiter-Glo viability, 72 h; at 44.8 µM (top of the series) unless noted; also: nearly all actives have a fitted effect of over 60% in size
# In short: (§2)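 CellTiter-Glo luminescence after 72 hr compound exposure at 37 degree celsius gave cell viability. Libraries NPC and MIPE were run as 8- and 11-point dose responses; RLUs normalized to DMSO (negative) and no-cell (cytotoxicity) controls.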
# [7] = system: NIH3T3; assay: as above; details: MCC and control cell lines, CellTiter-Glo viability, 72 h; at 44.8 µM (top of the series) unless noted
# In short: as §2
# [8] = system: C33A; assay: Primary qHTS to identify gynecologic anti-cancer compounds using libraries of approved drugs and bioactive compounds (AID 1345084); details: Gynecologic cancer cell panel viability, ATPlite luminescence, 48 h; series mostly up to 57.5 µM; also: nearly all actives have a fitted effect of over 55% in size
# In short: (§3)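 ATP-based viability (ATPlite), 1,000 cells/well, 16 h pre-incubation, 48 h compound at 37 C, 5% CO2, 15 min RT before read.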
# [9] = system: CAOV3; assay: as above; details: Gynecologic cancer cell panel viability, ATPlite luminescence, 48 h; series mostly up to 57.5 µM
# In short: as §3
# [10] = system: CASKI; assay: as above; details: Gynecologic cancer cell panel viability, ATPlite luminescence, 48 h; series mostly up to 57.5 µM
# In short: as §3
# [11] = system: Es-2; assay: as above; details: Gynecologic cancer cell panel viability, ATPlite luminescence, 48 h; series mostly up to 57.5 µM
# In short: as §3
# [12] = system: HeLa; assay: as above; details: Gynecologic cancer cell panel viability, ATPlite luminescence, 48 h; series mostly up to 57.5 µM
# In short: as §3
# [13] = system: Hek293T; assay: as above; details: Gynecologic cancer cell panel viability, ATPlite luminescence, 48 h, control line for the selectivity index; series mostly up to 57.5 µM
# In short: as §3
# [14] = system: JEG-3; assay: as above; details: Gynecologic cancer cell panel viability, ATPlite luminescence, 48 h; series mostly up to 57.5 µM
# In short: as §3
compound,measurement,setting,value
O=C(O)c1cccc(C(=O)CCC2OC(n3cnc4c(=O)[nH]cnc43)C(O)C2O)c1 (stereo not given),outcome,[1],inactive
same,max response,[2],-2.52%
same,outcome,[3],inactive
same,max response,[4],3.59%
same,outcome,[5],inactive
same,outcome,[6],inactive [at 17.4 µM]
same,outcome,[7],inactive [at 17.4 µM]
same,Potency,[8],inactive
same,Potency,[9],inactive
same,outcome,[10],inactive
same,Potency,[11],inactive
same,Potency,[12],inactive
same,Potency,[13],inactive
same,Potency,[14],inactive
CC1(C)CCC2(C(=O)O)C(O)CC3(C)C(=CCC4C5(C)CCC(OC6OC(CO)C(O)C(O)C6OC6OC(CO)C(O)C(O)C6OC6OCC(O)(CO)C6O)C(C)(C)C5CCC43C)C2C1 (stereo not given),max response,[1],-4.69%
same,max response,[2],-13.6%
same,outcome,[3],inactive
same,outcome,[4],inactive
same,outcome,[5],inactive
same,outcome,[6],inactive [at 9.27 µM]
same,outcome,[7],inactive [at 9.27 µM]
same,"activity change, negative = cytotoxicity",[8],-3% [at 11.6 µM]
same,"activity change, negative = cytotoxicity",[9],12.3% [at 11.6 µM]
same,"activity change, negative = cytotoxicity",[10],-10.6% [at 11.6 µM]
same,"activity change, negative = cytotoxicity",[11],-1.15% [at 11.6 µM]
same,"activity change, negative = cytotoxicity",[13],13.1% [at 11.6 µM]
same,"activity change, negative = cytotoxicity",[14],-1.43% [at 11.6 µM]
COC(=O)/C=C/c1ccc(O[C@@H]2O[C@H](CO)[C@@H](O)[C@H](O)[C@H]2O)cc1,max response,[1],-1.55%
same,max response,[2],-5.47%
same,outcome,[3],inactive
same,max response,[4],2.42%
same,outcome,[5],inactive
same,outcome,[6],inactive
same,outcome,[7],inactive
same,Potency,[8],inactive
same,outcome,[10],inactive
same,Potency,[11],inactive
same,Potency,[12],inactive
same,Potency,[13],inactive
same,Potency,[14],inactive
CC1=CC(=O)C2C(C)(C)CCC[C@]2(C)[C@H]1CC[C@H](C)CC(=O)O (stereo not given in full),max response,[1],-2.16%
same,max response,[2],-12.7%
same,outcome,[3],inactive
same,outcome,[4],inactive
same,outcome,[5],inactive
same,outcome,[6],inactive
same,outcome,[7],inactive
same,Potency,[8],inactive
same,outcome,[10],inactive
same,Potency,[11],inactive
same,Potency,[12],inactive
same,Potency,[13],inactive
same,Potency,[14],inactive
CC1CC(O)/C=C/C(O)/C=C\C(=O)O1 (stereo not given),max response,[1],0.731%
same,max response,[2],-11.1%
same,outcome,[3],inactive
same,outcome,[4],inactive
same,outcome,[5],inactive
same,outcome,[6],inactive [at 92 µM]
same,outcome,[7],inactive [at 92 µM]
same,Potency,[8],inactive
same,outcome,[10],inactive
same,Potency,[11],inactive
same,Potency,[12],inactive
same,Potency,[13],inactive
same,Potency,[14],inactive
CC1(C)C2CC[C@@]34CC(CC[C@H]3[C@]2(C)CC[C@@H]1O[C@@H]1O[C@H](CO)[C@@H](O)[C@H](O)[C@H]1O)[C@](C)(O)C4 (stereo not given in full),max response,[1],-8.76%
same,max response,[2],0.264%
same,outcome,[3],inactive
same,max response,[4],8.52%
same,outcome,[5],inactive
same,outcome,[6],inactive [at 17.4 µM]
same,outcome,[7],inactive [at 17.4 µM]
same,Potency,[8],inactive
same,outcome,[10],inactive
same,Potency,[11],inactive
same,Potency,[12],inactive
same,Potency,[13],inactive
same,Potency,[14],inactive
O=[N+]([O-])c1cc(Cl)ccc1S(=O)(=O)N1CCN(Cc2ccccc2)CC1,max response,[1],-3.5%
same,max response,[2],-21.3%
same,outcome,[3],inactive
same,max response,[4],-13.2%
same,outcome,[5],inactive
same,outcome,[6],inactive
same,outcome,[7],inactive
same,Potency,[8],inactive
same,Potency,[9],inactive
same,outcome,[10],inactive
same,Potency,[11],inactive
same,Potency,[12],inactive
same,Potency,[14],inactive
Cc1ccccc1-n1nc(-c2c(-c3ccc(F)cc3)nn3c2NC[C@@H](CO)C3)ccc1=O,max response,[1],1.82%
same,max response,[2],-7.72%
same,outcome,[3],inactive
same,max response,[4],1.64%
same,outcome,[5],inactive
same,outcome,[6],inactive
same,outcome,[7],inactive
same,Potency,[8],inactive
same,Potency,[9],inactive
same,outcome,[10],inactive
same,Potency,[11],inactive
same,Potency,[13],inactive
same,Potency,[14],inactive
COC(=O)c1[nH]c(=O)c2ccccc2c1-c1ccc[nH]1,outcome,[1],inactive
same,Potency,[2],20.6 µM (active)
same,outcome,[3],inactive
same,outcome,[4],inactive
same,outcome,[5],inactive
same,outcome,[6],inactive
same,outcome,[7],inactive
same,Potency,[8],inactive
same,Potency,[9],inactive
same,outcome,[10],inactive
same,Potency,[12],inactive
same,Potency,[14],inactive
COc1ccc(Oc2c(Cl)cnn(C3c4ccccc4-c4ccccc43)c2=O)cc1,max response,[1],-3.95%
same,max response,[2],-2.77%
same,outcome,[3],inactive
same,max response,[4],-2.29%
same,outcome,[5],inactive
same,outcome,[6],inactive
same,outcome,[7],inactive
same,Potency,[8],inactive
same,outcome,[10],inactive
same,Potency,[11],inactive
same,Potency,[12],inactive
same,Potency,[13],inactive
same,Potency,[14],inactive
O=c1[nH]ccc2nc(-c3ccc(CN4CCC(c5nc(-c6ccccn6)n[nH]5)CC4)cc3)c(-c3ccccc3)cc12,outcome,[1],inactive
same,Potency,[2],5.17 µM (active)
same,outcome,[3],inactive
same,max response,[4],-16.7%
same,outcome,[5],inactive
same,outcome,[6],inactive
same,outcome,[7],inactive
same,Potency,[8],inactive
same,Potency,[9],inactive
same,outcome,[10],inactive
same,Potency,[11],inactive
same,Potency,[12],inactive
same,Potency,[14],inactive
CC(O)/C=C/C1(O)C(C)C(O)C(O[C@@H]2O[C@H](CO)[C@@H](O)[C@H](O)[C@H]2O)CC1(C)C (stereo not given in full),max response,[1],-7.69%
same,max response,[2],-15.2%
same,outcome,[3],inactive
same,max response,[4],0.447%
same,outcome,[5],inactive
same,outcome,[6],inactive [at 17.4 µM]
same,outcome,[7],inactive [at 17.4 µM]
same,Potency,[8],inactive
same,Potency,[9],inactive
same,outcome,[10],inactive
same,Potency,[11],inactive
same,Potency,[12],inactive
same,Potency,[13],inactive
same,Potency,[14],inactive
O=C(Nc1ccccc1)Nc1ccc(-c2ccc(C(=O)C3CCCC3C(=O)O)cc2)cc1 (stereo not given),max response,[1],-3.37%
same,max response,[2],-9.05%
same,outcome,[3],inactive
same,outcome,[4],inactive
same,outcome,[5],inactive
same,outcome,[6],inactive
same,outcome,[7],inactive
same,Potency,[8],inactive
same,outcome,[10],inactive
same,Potency,[11],inactive
same,Potency,[12],inactive
same,Potency,[13],inactive
same,Potency,[14],inactive

# — PubChem BioAssay (NCATS)
